According to PubChem BioAssay (Tox21):
Calls of active or inactive are those of the source. Calls come from the whole dose curve.

molecular target: Acetylcholinesterase (Homo sapiens) (UniProt P22303); assay: Acetylcholinesterase (AChE) small molecule antagonists: enzyme-based qHTS assay with human liver microsomes (AID 1347399); details: Potency: qHTS inhibition; outcome: qHTS inhibition; series mostly up to 115 µM; activity change, negative = inhibition: at the top concentration; note: nearly all actives have a fitted effect of over 60% in size
In short: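 Recombinant human AChE (50 mU/mL in the enzyme mix) and human liver microsomes (0.25 mg/mL final) were preincubated with compound and NADPH (0.25 mg/mL final) for 30 min at 37 C. Acetylthiocholine/DTNB was then added; thiocholine was read colorimetrically after 10 min at room temperature.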
% is set by controls: 0 for no effect and ±100 for the full control effect.

Chain of Acetylcholinesterase (Homo sapiens) (P22303 whole entry, looked up): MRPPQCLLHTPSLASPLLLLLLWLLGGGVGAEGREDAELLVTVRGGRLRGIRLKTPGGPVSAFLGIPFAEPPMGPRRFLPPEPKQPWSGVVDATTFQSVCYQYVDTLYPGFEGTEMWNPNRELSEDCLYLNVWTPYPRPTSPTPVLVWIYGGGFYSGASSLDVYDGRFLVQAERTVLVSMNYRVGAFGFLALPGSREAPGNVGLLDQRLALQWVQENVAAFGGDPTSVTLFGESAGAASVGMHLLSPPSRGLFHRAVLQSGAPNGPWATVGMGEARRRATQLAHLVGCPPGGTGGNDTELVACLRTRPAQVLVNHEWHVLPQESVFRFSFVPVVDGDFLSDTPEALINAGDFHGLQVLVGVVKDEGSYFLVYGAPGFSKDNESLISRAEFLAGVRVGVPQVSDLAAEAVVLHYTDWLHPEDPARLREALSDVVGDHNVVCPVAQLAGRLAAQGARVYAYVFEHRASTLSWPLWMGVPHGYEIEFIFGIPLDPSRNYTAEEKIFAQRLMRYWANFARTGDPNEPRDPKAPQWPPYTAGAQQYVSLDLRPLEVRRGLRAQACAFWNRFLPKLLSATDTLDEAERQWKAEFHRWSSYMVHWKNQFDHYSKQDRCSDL

Row | SMILES | activity change, negative = inhibition | Potency
1 | CC(=O)OC[C@H]1O[C@@H](OC(C)=O)[C@H](OC(C)=O)[C@@H]1OC(C)=O | 0.293% [at 53 µM] (inactive) | –
2 | CC/C(=C(\c1ccc(O)cc1)c1ccc(OCCN(C)C)cc1)c1ccccc1 | 6.16% (inactive) | –
3 | CCOC(=O)[C@H](CCc1ccccc1)N[C@@H](C)C(=O)N1C(=O)N(C)C[C@H]1C(=O)O | 1.68% [at 53 µM] (inactive) | –
4 | CN(C)CCCN(C)C | 0.146% [at 10.5 µM] (inactive) | –
5 | Nc1cc(-c2ccncc2)c[nH]c1=O | – | inactive
6 | CCCCCCCCCCn1cc[n+](CCCCCCCCCC)c1C | 2.1% (inactive) | –
7 | Cc1ccc2oc(=O)ccc2c1 | – | inactive
8 | Nc1ccc(O)cc1 | – | inactive
9 | CCOC(=O)C(C#N)=C(c1ccccc1)c1ccccc1 | – | inactive
10 | Cc1cccc(C)c1NC(=O)CN1CCN(CCCC(c2ccc(F)cc2)c2ccc(F)cc2)CC1 | 1.51% [at 53 µM] (inactive) | –
11 | CN1C(=O)CC(C)(c2ccccc2)C1=O (stereo not given) | 0.168% [at 53 µM] (inactive) | –
12 | COC(=O)c1nc(Cl)c(Cl)nc1N | 2.06% [at 53 µM] (inactive) | –
13 | Cc1ccccc1OCC1CO1 (stereo not given) | -1.21% (inactive) | –
14 | c1ccc(CNCCNCc2ccccc2)cc1 | -3.44% [at 53 µM] (inactive) | –
15 | CCCCOC(=O)c1ccc(O)cc1 | – | inactive
16 | CCCOC(C)=O | 1.63% (inactive) | –
17 | O=c1[nH]nnc2ccccc12 | – | inactive
18 | Fc1ccc([C@@H]2CCNC[C@H]2COc2ccc3c(c2)OCO3)cc1 | -0.755% [at 53 µM] (inactive) | –
19 | Cc1ncc(CSSCc2cnc(C)c(O)c2CO)c(CO)c1O | 1.18% [at 53 µM] (inactive) | –
20 | CCc1ccccc1CC | – | inactive

Row | SMILES | activity change, negative = inhibition | Potency
21 | Cc1cccc2c1cc1ccc3cccc4ccc2c1c34 | 1.76% (inactive) | –
22 | NNc1nc(-c2ccc([N+](=O)[O-])cc2)cs1 | 0.688% (inactive) | –
23 | CCOC(=O)C1=C(C)NC(C)=C(C(=O)OC)C1c1cccc([N+](=O)[O-])c1 (stereo not given) | 3.17% [at 53 µM] (inactive) | –
24 | CCC(Cc1c(I)cc(I)c(N)c1I)C(=O)O (stereo not given) | – | inactive
25 | CCNc1ccccc1 | – | inactive
26 | CCCCCNCCCCC | – | inactive
27 | C[C@@H]1NC(=O)[C@@H](N)CNC(=O)[C@H](C2CCNC(N)=N2)NC(=O)/C(=C/NC(N)=O)NC(=O)[C@H](CNC(=O)C[C@@H](N)CCCN)NC1=O (stereo not given in full) | -1.43% [at 0.435 µM] (inactive) | –
28 | Oc1ccc2c(c1)OCO2 | -9.56% (inactive) | –
29 | c1ccc2[nH]ccc2c1 | – | inactive
30 | CCCCCCCCCCCCCCCCCCN(C)C | 1.34% [at 53 µM] (inactive) | –
31 | CNC1(C)C2CCC(C2)C1(C)C (stereo not given) | -0.147% [at 53 µM] (inactive) | –
32 | Clc1cccc(-c2cc(Cl)cc(Cl)c2)c1 | -0.222% (inactive) | –
33 | CC(C)C[C@H](NC(=O)[C@H](CCc1ccccc1)NC(=O)CN1CCOCC1)C(=O)N[C@@H](Cc1ccccc1)C(=O)N[C@@H](CC(C)C)C(=O)[C@@]1(C)CO1 | -1.08% [at 53 µM] (inactive) | –
34 | O=C=NCCCCCCN=C=O | – | inactive
35 | O=S(O)O | -0.486% [at 23.6 µM] (inactive) | –
36 | O=C(O)Cn1c(=O)n(Cc2ccc(Br)cc2F)c(=O)c2ccc(Cl)cc21 | – | inactive
37 | NC(=O)COCCN1CCN(C(c2ccccc2)c2ccc(Cl)cc2)CC1 (stereo not given) | 0% [at 53 µM] (inactive) | –
38 | COC(=O)/C=C/c1ccccc1 | – | inactive
39 | CC(CCO)CCc1ccccc1 (stereo not given) | 0.0764% (inactive) | –
40 | CC1CN(c2ccccc2)NC1=O (stereo not given) | 0.763% (inactive) | –
